# Assay results from PubChem BioAssay (NCATS).
# Values joined by “and” are separate entries in the source; they are usually repeats but may differ in a detail not shown here. Equal entries are not always repeated. Inconclusive results are not listed. Entries that show only a call come without a potency. Some structures have more than one record in an assay (separate samples or runs), and their calls can disagree. Active and inactive are the calls of the source. Calls come from the whole dose curve; as a rule, active = well fitted curve in the direction sought with a large enough effect; inconclusive = small, poorly fitted or top-dose-only effect, or another doubt; inactive = no such curve, though single readings can be large; an effect the other way counts as inactive or inconclusive.
# Columns and labels:
# MCC-13 = test: qHTS assay to identify novel small-molecules to repurpose for Merkel cell carcinoma treatment (AID 1296009); conditions: MCC and control cell lines, CellTiter-Glo viability, 72 h; series mostly up to 46 µM; note: nearly all actives have a fitted effect of over 60% in size
# Summary of the method: (§1)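 Luminescence from CellTiter-Glo, read 10 min after addition at room temperature, reported viability following a 72 hr, 37 degree celsius treatment with NPC or MIPE compounds in titration; values normalized to plate controls.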
# MKL-1 = test: as above; conditions: MCC and control cell lines, CellTiter-Glo viability, 72 h; series mostly up to 46 µM
# Summary of the method: as §1
# MKL-2 = test: as above; conditions: MCC and control cell lines, CellTiter-Glo viability, 72 h; series mostly up to 46 µM
# Summary of the method: as §1
# NIH3T3 = test: as above; conditions: MCC and control cell lines, CellTiter-Glo viability, 72 h; at 44.8 µM (top of the series) unless noted
# Summary of the method: as §1
# UISO = test: as above; conditions: MCC and control cell lines, CellTiter-Glo viability, 72 h; series mostly up to 46 µM
# Summary of the method: as §1
# WaGa = test: as above; conditions: MCC and control cell lines, CellTiter-Glo viability, 72 h; series mostly up to 46 µM
# Summary of the method: as §1
# C33A = test: Primary qHTS to identify gynecologic anti-cancer compounds using libraries of approved drugs and bioactive compounds (AID 1345084); conditions: Gynecologic cancer cell panel viability, ATPlite luminescence, 48 h; series mostly up to 57.5 µM; note: nearly all actives have a fitted effect of over 55% in size
# Summary of the method: (§2)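 Cells, 1,000 per well, plated 16 h, then exposed 48 h at 37 C to compounds. Viability by ATPlite luminescence after 15 min at room temperature.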
# CAOV3 = test: as above; conditions: Gynecologic cancer cell panel viability, ATPlite luminescence, 48 h; series mostly up to 57.5 µM
# Summary of the method: as §2
# CASKI = test: as above; conditions: Gynecologic cancer cell panel viability, ATPlite luminescence, 48 h; series mostly up to 57.5 µM
# Summary of the method: as §2
# MCC-26 = test: qHTS assay to identify novel small-molecules to repurpose for Merkel cell carcinoma treatment (AID 1296009); conditions: MCC and control cell lines, CellTiter-Glo viability, 72 h; series mostly up to 46 µM; note: nearly all actives have a fitted effect of over 60% in size
# Summary of the method: as §1
# Potency is the fitted concentration of half-maximal effect.
Compound,Potency (MCC-13),Potency (MKL-1),Potency (MKL-2),outcome (NIH3T3),Potency (UISO),Potency (WaGa),Potency (C33A),Potency (CAOV3),Potency (CASKI),Potency (MCC-26)
COC(=O)C1=C(C)NC(C)=C(C(=O)OCCCN2CCC(c3ccccc3)(c3ccccc3)CC2)C1c1cccc([N+](=O)[O-])c1 (centres undefined),inactive,inactive and 23.7 µM (active),inactive and 11.9 µM (active),inactive,inactive and 18.8 µM (active),inactive,–,–,–,–
CC(=O)Nc1ccc(O)cc1,inactive,inactive,inactive,inactive,inactive,inactive,inactive,inactive,inactive,–
CCCCC(CC)COC(=O)C(C#N)=C(c1ccccc1)c1ccccc1 (centres undefined),inactive,inactive,–,inactive,–,inactive,inactive,inactive,inactive,inactive
Nc1cccc2c1CN(C1CCC(=O)NC1=O)C2=O (centres undefined),inactive,inactive,inactive,–,inactive,–,inactive,inactive,inactive,inactive
NCCCCNCCCN,inactive,–,8330 nM (active),–,inactive,–,–,–,–,inactive
CCOc1cc(CC(=O)N[C@@H](CC(C)C)c2ccccc2N2CCCCC2)ccc1C(=O)O,inactive,inactive,inactive,–,inactive,inactive,–,–,–,–
O=C1CCc2ccc(OCCCCN3CCN(c4cccc(Cl)c4Cl)CC3)cc2N1,inactive,inactive,–,–,inactive,inactive,inactive,–,inactive,inactive
O=c1c(O)c(-c2ccc(O)cc2O)oc2cc(O)cc(O)c12,inactive,inactive,inactive,–,inactive,inactive,–,–,–,–
COc1cc(C(C)=O)ccc1OCCCN1CCC(c2noc3cc(F)ccc23)CC1,inactive,inactive,–,inactive,inactive,inactive,inactive,–,inactive,inactive
N=C(N)c1ccc2cc(OC(=O)c3ccc(N=C(N)N)cc3)ccc2c1,inactive,inactive,–,–,inactive,inactive and 26.6 µM (active),inactive,inactive,inactive,inactive
Oc1ccc(-c2nc(-c3ccc(F)cc3)c(-c3ccncc3)[nH]2)cc1,inactive,–,20900 nM (active),inactive,inactive,–,–,–,–,inactive
CCN(CC)CCOc1ccc(Nc2ncc3cc(-c4c(Cl)cccc4Cl)c(=O)n(C)c3n2)cc1,2640 nM (active),1.32 µM (active),5260 nM (active),–,5260 nM (active),2960 nM (active),–,–,–,–
CN(C)c1ccc(O)c2c1C[C@H]1C[C@H]3[C@H](N(C)C)C(=O)C(C(N)=O)=C(O)[C@@]3(O)C(=O)C1=C2O,inactive,inactive,inactive,inactive,inactive,inactive and 18.8 µM (active),inactive,inactive,inactive,–
O=P(O)(O)C(O)(Cn1ccnc1)P(=O)(O)O,inactive,inactive,inactive,–,inactive,inactive,–,–,–,–
Cc1cccc(C#Cc2ccccc2)n1,inactive,inactive,inactive,–,inactive,inactive,–,–,–,–
Cc1cccc(-c2[nH]ncc2-c2ccc3ncccc3n2)n1,inactive,inactive,inactive,–,inactive,–,–,–,–,–
COc1ccc2cc([C@H](C)C(=O)O)ccc2c1,inactive,inactive,inactive,inactive,inactive,inactive,inactive,inactive,inactive,–
COC1=C(OC)C(=O)C(CCCCCCCCCCO)=C(C)C1=O,inactive,15 µM (active),–,inactive,–,–,–,–,inactive,inactive
CCCS(=O)c1ccc2nc(NC(=O)OC)[nH]c2c1 (centres undefined),inactive,inactive,–,–,–,–,inactive,inactive,inactive,inactive
O=C(NC(Cc1cc(=O)[nH]c2ccccc12)C(=O)O)c1ccc(Cl)cc1 (centres undefined),inactive,inactive,inactive,inactive,inactive,inactive,inactive,inactive,inactive,–
NNc1nncc2ccccc12,inactive,inactive,inactive,inactive [at 17.4 µM],inactive,inactive,inactive,–,inactive,–
CC(C)C[C@H](NC(=O)[C@H](Cc1ccccc1)NC(=O)c1cnccn1)B(O)O,–,0.0266 µM (active),6 nM (active),–,26.6 nM (active),16.8 nM (active),100 nM (active),–,–,–
O=C(NOCC1CC1)c1ccc(F)c(F)c1Nc1ccc(I)cc1Cl,–,18.8 µM (active) and 20.9 µM (active),–,–,15000 nM (active),15000 nM (active),inactive,–,inactive,inactive
CCCOc1ccc2nc(NC(=O)OC)[nH]c2c1,188 nM (active),–,–,–,–,–,–,inactive,–,–
CC(C)Oc1ccc2c(=O)c(-c3ccccc3)coc2c1,–,–,–,–,–,–,–,22400 nM (active),–,–
O=C(O)c1cccc(-c2noc(-c3ccccc3F)n2)c1,inactive,inactive,inactive,–,inactive,inactive,11.2 µM (active) and 12.6 µM (active),–,11.2 µM (active) and 14.1 µM (active),–
